Results on 29 molecules are retold here after PubChem BioAssay (NCATS).

Records with an inconclusive call do not appear. Activity calls are given as the source filed them. The call rests on the fitted dose curve; in most records, active means well fitted inhibition curve with a large enough effect; inconclusive means small, poorly fitted or top-dose-only effect; inactive means flat fitted curve, though single readings scatter.

This test has as its system CP203. Kind of test: qHTS profiling for inhibitors of Plasmodium falciparum proliferation (AID 504749). Further: nearly all actives have a fitted effect of over 60% in size. The following applies: P. falciparum in erythrocytes, SYBR Green DNA, 72 h; series mostly up to 28.7 µM. The text has this:
NIH National Institute of Allergy and Infectious Diseases [NIAID] NIH Chemical Genomics Center [NCGC] MLPCN Grant: None Assay Provider: Xinzhuan Su, NIAID NCGC Assay Overview: Plasmodium falciparum is a virulent malarial parasite that kills 1-2 million people worldwide each year. Transmitted by mosquitoes, the sporozoite form of the parasite enters the blood stream to infect hepatocytes, where they become merozoites that infect red blood cells (erythrocytes). Within erythrocytes, merozoites begin a […] cycle of growth and division, after which the parasite is released to infect new red blood cells. Gametocytes, which form within erythrocytes as well, circulate in the bloodstream and are ingested by the mosquito, thereby completing the life cycle. To profile malarial isolates for differential chemical responses and to identify inhibitors of malarial growth, an assay that measures P. falciparum growth and replication within erythrocytes was employed. This assay uses a DNA binding fluorescent dye (SYBR Green) to detect parasite DNA following cell lysis. Because mature erythrocytes lack DNA, only Plasmodium-derived DNA is detected.
NCGC Assay Protocol Summary: The SYBR Green viability assay was adapted from a method described previously (Plouffe et al., 2008). For screening 3 ul culture medium was dispensed into 1536 well black clear bottom plates (Aurora Biotechnologies) using a Multidrop Combi (Thermo Fisher Scientific Inc.), 23 nL compounds in DMSO were added by a pin tool (Kalypsys), and 5 ul of erythrocytes infected with P. falciparum (0.3% parasitemia, 2.5% hematocrit final concentration) were added. The plates were incubated at 37 C in a humidified incubator in 5% CO2 for 72 h, and 2 ul lysis buffer (20 mM Tris HCl, 10 mM EDTA, 0.16% saponin, 1.6% triton X, 10X SYBR Green I supplied as 10,000X […] by Invitrogen) was added to each well. The plates were mixed for 25 sec with gentle shaking and incubated overnight at room temperature in the dark. The following morning, fluorescence intensity at 485(14) nm excitation and 535(25) nm emission wavelengths was measured on an EnVision (Perkin Elmer) plate reader. Plate reads were normalized relative to the control inhibitor (0.29 uM artemisinin) and vehicle (DMSO) wells present on each plate and then corrected by an algorithm using vehicle-only control plates at the beginning and end of the compound plate stack.
For `CCCCC1C(=O)N(c2ccccc2)N(c2ccccc2)C1=O`, the outcome was inactive.

For `CC(=O)c1ccc(S(=O)(=O)NC(=O)NC2CCCCC2)cc1`, the molecule was called inactive.

Take `NCCS`: the molecule was classed as inactive.

Turning to `O=C(O)Cc1cccc2ccccc12`, the molecule was called inactive.

As for `CCOC(=O)O[C@]1(C(=O)OCCl)CC[C@@H]2[C@H]3CCC4=CC(=O)C=C[C@]4(C)[C@@H]3[C@@H](O)C[C@@]21C`, the result was inactive.

With `Clc1ccc(Cn2c(CN3CCCC3)nc3ccccc32)cc1`, the molecule was classed as inactive.

As for `O=C1NC(=O)C(c2ccccc2)(c2ccccc2)N1`, the molecule was classed as inactive.

As to `CCN(CC)CCOC(=O)c1ccc(N)cc1`, the result was inactive.

For `O=C(O)c1cc(-c2ccccc2)nc2ccccc12`, the result was inactive.

`O=C(O)c1c(Cl)c(Cl)c(Cl)c(Cl)c1-c1c2cc(I)c(=O)c(I)c-2oc2c(I)c(O)c(I)cc12`: the outcome was inactive.

For the molecule `CCN(CC)CCNC(=O)c1ccc(N)cc1`, the call was inactive.

In the case of `CCCNC(=O)NS(=O)(=O)c1ccc(Cl)cc1`, the molecule was called inactive.

In the case of `Cc1cnc(C(=O)O)c[n+]1[O-]`, the molecule was classed as inactive.

Take `C[N+](C)(C)CCCCCC[N+](C)(C)C`: the molecule was classed as inactive.

Take `O=c1[nH]cnc2c1ncn2[C@H]1CC[C@@H](CO)O1`: the molecule was classed as inactive.

For `O=C1NCC2(CCN(CCc3ccccc3)CC2)O1`, the molecule was classed as inactive.

In the case of `COc1ccc(Cc2nccc3cc(OC)c(OC)cc23)cc1OC`, the call was inactive.

Turning to `CC1(C)O[C@H]2C[C@@H]3[C@H]4CCC5=CC(=O)C=C[C@]5(C)[C@@]4(F)[C@@H](O)C[C@]3(C)[C@]2(C(=O)CO)O1`, the result was inactive.

Take `CCN(CC)C(=O)c1ccc(O)c(OC)c1`: the call was inactive.

For `CC/C(=C(\c1ccccc1)c1ccc(OCCN(C)C)cc1)c1ccccc1`, the outcome was inactive.

Regarding `CC(=O)N[C@@H](CS)C(=O)O`, the outcome was inactive.

As for `CCN1CCC[C@H]1CNC(=O)c1cc(S(N)(=O)=O)ccc1OC`, the call was inactive.

As to `O=C(NCCN1CCOCC1)c1ccc(Cl)cc1`, the molecule was called inactive.

`COc1ccccc1N1CCN(CCCNc2cc(=O)n(C)c(=O)n2C)CC1`: the result was inactive.

As for `O=C1Nc2ccc(Cl)cc2C(C#CC2CC2)(C(F)(F)F)O1` (centres undefined), the call was inactive.

Consider `C[C@@H](O)[C@H]1C(=O)N2C(C(=O)O)=C(S[C@@H]3CN[C@H](C(=O)N(C)C)C3)[C@H](C)[C@H]12`, for which the molecule was classed as inactive.

`CC(=O)CCCCn1c(=O)c2c(ncn2C)n(C)c1=O`: the call was inactive.

On to `NC(N)=Nc1nc(CSCC/C(N)=N/S(N)(=O)=O)cs1`, for which the molecule was classed as inactive.

For `CCCCCN(C)CCC(O)(P(=O)(O)O)P(=O)(O)O`, the result was inactive.
